Experiment in all cases: DAPPL (digital affinity profiling via proximity ligation, sequencing); 10 mM Tris-HCl pH 7.5, 50 mM NaCl, 1 mM DTT, 4% glycerol, room temperature, 30 min; GST-TFs on glutathione beads, 16-mer random dsDNA library, 0.1% formaldehyde crosslink after washing; high values mean tight binding
What all share (details): protein: recombinant; tags: N-terminal GST; dsDNA, one strand shown

The target of one assay is T1, FLI1 (Homo sapiens, UniProt Q01543 1-452).
T1 sequence: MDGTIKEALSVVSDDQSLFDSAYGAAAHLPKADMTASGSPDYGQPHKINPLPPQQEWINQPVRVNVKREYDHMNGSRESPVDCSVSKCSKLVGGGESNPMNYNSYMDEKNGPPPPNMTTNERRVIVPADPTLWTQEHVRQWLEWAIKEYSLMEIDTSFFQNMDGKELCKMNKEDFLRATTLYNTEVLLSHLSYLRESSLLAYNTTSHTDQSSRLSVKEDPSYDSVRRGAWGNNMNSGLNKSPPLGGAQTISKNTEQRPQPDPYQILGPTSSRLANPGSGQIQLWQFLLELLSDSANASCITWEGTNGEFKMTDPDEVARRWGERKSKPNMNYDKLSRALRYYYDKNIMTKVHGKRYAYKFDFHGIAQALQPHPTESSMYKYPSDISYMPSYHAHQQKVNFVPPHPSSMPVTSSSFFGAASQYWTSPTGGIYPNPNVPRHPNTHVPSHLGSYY
A digest of the protocol: (§1)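 Pools were built from human transcription factors expressed in yeast as GST fusions, captured on glutathione beads and DNA-barcoded, along with a tag-only sample. Incubation with 200 nmole of a 16-mer random double-stranded DNA library lasted 30 min at room temperature in Tris/NaCl/DTT/glycerol buffer, and was followed by washing, 0.1% formaldehyde crosslinking, proximity ligation, PCR amplification and Illumina NextSeq500 sequencing. Binding signal is the quotient of each hexamer's read frequency for a factor and its frequency for the tag-only sample.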

Another assay deals with T2, ELK1 (Homo sapiens, UniProt P19419 1-428).
T2 sequence: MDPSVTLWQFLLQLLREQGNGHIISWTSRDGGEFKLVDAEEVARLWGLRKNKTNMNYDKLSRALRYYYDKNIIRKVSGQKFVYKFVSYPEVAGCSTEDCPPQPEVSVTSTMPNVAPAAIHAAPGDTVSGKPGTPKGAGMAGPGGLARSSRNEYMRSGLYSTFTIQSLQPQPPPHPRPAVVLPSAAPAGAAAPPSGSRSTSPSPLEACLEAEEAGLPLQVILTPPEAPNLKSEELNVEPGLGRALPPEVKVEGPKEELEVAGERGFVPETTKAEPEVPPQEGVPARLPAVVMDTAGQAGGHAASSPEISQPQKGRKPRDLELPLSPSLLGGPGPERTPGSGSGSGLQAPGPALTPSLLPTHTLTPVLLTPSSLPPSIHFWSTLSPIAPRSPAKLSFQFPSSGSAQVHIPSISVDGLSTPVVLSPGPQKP
The essentials: as §1

Another assay addresses T3, GABPA (Homo sapiens, UniProt Q06546 1-454).
T3 sequence: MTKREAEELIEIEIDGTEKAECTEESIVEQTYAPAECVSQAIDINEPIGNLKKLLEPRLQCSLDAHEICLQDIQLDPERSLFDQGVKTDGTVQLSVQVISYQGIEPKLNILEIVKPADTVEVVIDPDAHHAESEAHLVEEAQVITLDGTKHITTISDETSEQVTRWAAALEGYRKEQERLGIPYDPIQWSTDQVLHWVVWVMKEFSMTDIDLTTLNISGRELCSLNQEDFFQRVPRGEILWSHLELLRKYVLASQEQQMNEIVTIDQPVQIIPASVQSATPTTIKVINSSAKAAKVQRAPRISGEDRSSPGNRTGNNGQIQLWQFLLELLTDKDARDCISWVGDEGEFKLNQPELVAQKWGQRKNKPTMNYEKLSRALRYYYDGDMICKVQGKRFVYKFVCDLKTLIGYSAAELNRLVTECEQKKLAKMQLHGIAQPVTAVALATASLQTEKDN
A digest of the protocol:
as §1

The next assay deals with T4, ERG (Homo sapiens, UniProt P11308 1-479).
T4 sequence: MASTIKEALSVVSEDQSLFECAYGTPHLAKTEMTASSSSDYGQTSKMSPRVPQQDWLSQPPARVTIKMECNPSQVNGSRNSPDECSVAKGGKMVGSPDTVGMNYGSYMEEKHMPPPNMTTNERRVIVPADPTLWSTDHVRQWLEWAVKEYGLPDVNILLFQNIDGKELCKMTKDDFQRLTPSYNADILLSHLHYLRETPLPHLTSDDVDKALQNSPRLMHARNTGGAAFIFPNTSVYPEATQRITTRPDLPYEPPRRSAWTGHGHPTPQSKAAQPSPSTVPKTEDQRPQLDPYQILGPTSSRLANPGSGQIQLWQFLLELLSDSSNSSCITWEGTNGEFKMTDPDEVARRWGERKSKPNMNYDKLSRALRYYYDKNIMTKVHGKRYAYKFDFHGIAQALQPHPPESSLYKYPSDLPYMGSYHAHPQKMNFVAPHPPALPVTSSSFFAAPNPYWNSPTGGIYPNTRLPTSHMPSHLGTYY
The essentials:
as §1

A further assay addresses ELF1 (Homo sapiens, UniProt P32519 1-619). The essentials: as §1
In the next assay the target is T5, EHF (Homo sapiens, UniProt Q9NZC4 1-300).
T5 sequence: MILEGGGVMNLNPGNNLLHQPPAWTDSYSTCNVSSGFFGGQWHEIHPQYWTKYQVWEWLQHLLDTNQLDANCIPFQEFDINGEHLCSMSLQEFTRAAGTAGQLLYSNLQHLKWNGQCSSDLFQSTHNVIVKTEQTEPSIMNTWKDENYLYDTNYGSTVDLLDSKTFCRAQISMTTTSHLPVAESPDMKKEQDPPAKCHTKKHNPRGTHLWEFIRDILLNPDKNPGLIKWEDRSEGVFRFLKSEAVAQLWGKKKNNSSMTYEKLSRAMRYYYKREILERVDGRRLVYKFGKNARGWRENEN
A digest of the protocol: as §1

The target of the next assay is SPI1 (Homo sapiens, UniProt P17947 1-270). The essentials: as §1
The next assay has as its target SPIB (Homo sapiens, UniProt Q01892 1-262). The essentials: as §1
Another assay concerns the target T6, ELK3 (Homo sapiens, UniProt P41970 1-407).
T6 sequence: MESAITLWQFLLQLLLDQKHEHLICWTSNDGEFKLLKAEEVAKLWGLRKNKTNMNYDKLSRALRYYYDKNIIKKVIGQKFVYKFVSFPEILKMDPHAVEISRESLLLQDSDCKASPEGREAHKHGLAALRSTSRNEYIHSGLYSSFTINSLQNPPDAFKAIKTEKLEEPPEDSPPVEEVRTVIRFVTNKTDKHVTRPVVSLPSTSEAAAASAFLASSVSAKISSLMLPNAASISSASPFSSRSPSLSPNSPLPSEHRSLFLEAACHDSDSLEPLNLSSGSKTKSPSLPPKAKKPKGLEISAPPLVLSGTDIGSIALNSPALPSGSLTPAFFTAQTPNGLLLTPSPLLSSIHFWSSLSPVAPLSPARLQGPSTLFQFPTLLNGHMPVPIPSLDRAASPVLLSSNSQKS
A digest of the protocol:
as §1

A further assay deals with T7, FEV (Homo sapiens, UniProt Q99581 1-238).
T7 sequence: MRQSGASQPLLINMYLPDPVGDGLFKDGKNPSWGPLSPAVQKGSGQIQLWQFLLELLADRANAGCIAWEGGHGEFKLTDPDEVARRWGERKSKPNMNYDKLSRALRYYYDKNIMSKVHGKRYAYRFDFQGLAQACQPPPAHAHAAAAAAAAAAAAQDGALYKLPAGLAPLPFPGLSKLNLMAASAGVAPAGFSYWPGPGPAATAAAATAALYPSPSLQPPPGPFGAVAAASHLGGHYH
A digest of the protocol: as §1

The next assay addresses ETV5 (Homo sapiens, UniProt P41161 1-510). A digest of the protocol:
as §1

A further assay has as its target ELF4 (Homo sapiens, UniProt Q99607 1-663). The essentials: as §1
The target in another assay is ETV1 (Homo sapiens, UniProt P50549 1-477). A digest of the protocol:
as §1

For another assay, the target named is T8, ERF (Homo sapiens, UniProt P50548 1-548).
T8 sequence: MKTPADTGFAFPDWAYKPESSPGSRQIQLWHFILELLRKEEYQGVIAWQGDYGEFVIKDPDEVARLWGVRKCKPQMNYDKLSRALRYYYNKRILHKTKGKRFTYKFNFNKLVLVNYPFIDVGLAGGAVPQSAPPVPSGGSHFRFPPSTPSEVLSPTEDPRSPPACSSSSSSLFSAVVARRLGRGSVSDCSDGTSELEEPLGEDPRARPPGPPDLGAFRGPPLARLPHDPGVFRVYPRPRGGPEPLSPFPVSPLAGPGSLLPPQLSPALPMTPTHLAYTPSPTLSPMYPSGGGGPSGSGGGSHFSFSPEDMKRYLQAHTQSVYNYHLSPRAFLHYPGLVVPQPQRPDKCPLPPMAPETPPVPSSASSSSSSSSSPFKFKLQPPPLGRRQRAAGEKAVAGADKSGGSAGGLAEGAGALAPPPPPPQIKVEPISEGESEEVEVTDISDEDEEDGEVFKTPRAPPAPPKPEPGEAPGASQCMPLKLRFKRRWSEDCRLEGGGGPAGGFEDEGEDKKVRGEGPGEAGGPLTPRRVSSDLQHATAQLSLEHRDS
The essentials: as §1

In a further assay the target is T9, ETV3L (Homo sapiens, UniProt Q6ZN32 1-361).
T9 sequence: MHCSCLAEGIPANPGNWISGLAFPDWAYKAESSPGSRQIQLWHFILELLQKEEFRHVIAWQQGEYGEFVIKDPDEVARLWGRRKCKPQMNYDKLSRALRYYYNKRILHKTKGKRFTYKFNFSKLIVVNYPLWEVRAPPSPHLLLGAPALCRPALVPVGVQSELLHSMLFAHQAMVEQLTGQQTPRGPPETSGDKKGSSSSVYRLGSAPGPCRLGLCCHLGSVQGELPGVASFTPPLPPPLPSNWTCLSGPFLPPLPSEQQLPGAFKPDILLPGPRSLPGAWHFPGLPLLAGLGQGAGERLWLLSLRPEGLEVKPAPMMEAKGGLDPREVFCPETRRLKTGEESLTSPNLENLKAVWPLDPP
The essentials:
as §1

The next assay addresses T10, ETS2 (Homo sapiens, UniProt P15036 1-469).
T10 sequence: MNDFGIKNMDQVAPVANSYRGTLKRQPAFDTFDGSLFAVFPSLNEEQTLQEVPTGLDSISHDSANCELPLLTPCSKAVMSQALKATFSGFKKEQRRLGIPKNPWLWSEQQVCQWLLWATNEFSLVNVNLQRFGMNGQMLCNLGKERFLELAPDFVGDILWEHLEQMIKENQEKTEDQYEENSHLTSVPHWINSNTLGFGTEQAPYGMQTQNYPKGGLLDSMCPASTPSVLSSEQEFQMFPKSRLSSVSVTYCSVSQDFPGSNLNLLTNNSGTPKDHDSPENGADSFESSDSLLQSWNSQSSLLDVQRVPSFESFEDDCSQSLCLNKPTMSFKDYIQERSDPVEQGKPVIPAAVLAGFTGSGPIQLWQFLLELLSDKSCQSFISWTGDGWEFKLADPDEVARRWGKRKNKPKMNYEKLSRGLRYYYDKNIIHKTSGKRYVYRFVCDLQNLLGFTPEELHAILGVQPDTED
A digest of the protocol: as §1

In a further assay the target is T11, ELF5 (Homo sapiens, UniProt Q9UKW6-2 1-255).
T11 sequence: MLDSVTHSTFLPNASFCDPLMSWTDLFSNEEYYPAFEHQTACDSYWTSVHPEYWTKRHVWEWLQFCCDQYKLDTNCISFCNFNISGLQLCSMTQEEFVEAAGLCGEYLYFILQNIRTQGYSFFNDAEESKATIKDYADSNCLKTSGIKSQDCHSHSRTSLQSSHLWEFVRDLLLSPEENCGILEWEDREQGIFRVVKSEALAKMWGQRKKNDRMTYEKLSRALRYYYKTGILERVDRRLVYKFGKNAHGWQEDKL
A digest of the protocol: as §1

In another assay the target is T12, ETV3 (Homo sapiens, UniProt P41162-2 1-143).
T12 sequence: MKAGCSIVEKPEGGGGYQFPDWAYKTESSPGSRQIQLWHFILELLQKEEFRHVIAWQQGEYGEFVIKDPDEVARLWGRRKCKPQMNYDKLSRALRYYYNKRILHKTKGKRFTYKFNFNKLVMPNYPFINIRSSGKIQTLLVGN
A digest of the protocol: as §1

The target in another assay is ETV6 (Homo sapiens, UniProt P41212 1-452). A digest of the protocol: as §1
Chain of ETV6 (P41212 whole entry): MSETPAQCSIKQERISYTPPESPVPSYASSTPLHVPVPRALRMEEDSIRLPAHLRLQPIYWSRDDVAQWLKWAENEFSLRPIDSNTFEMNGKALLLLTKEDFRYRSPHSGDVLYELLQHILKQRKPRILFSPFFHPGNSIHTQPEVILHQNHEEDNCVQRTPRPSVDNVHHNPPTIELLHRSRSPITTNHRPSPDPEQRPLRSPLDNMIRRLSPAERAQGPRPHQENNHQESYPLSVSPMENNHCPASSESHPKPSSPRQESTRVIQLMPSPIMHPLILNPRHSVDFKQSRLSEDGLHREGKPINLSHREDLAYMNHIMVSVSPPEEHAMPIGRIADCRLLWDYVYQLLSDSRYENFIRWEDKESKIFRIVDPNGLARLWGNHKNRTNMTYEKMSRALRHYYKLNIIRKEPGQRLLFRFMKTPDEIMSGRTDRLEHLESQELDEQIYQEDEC

Chain of ELF1 (P32519 whole entry): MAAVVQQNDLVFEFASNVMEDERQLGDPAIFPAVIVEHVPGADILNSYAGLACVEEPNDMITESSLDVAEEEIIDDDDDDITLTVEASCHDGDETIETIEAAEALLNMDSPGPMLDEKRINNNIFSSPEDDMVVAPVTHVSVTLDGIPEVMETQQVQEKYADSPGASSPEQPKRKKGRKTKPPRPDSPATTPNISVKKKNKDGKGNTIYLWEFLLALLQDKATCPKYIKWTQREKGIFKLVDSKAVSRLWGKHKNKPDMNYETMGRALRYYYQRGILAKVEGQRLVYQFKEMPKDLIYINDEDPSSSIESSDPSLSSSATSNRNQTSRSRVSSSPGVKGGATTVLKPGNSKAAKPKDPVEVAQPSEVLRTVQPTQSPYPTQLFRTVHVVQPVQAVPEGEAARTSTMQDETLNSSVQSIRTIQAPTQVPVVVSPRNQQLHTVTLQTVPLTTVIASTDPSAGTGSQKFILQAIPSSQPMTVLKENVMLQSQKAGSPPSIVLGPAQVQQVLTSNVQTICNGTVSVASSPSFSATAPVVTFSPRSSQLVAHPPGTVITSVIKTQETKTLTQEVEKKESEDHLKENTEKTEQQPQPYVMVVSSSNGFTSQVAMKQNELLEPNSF
Chain of ETV5 (P41161 whole entry): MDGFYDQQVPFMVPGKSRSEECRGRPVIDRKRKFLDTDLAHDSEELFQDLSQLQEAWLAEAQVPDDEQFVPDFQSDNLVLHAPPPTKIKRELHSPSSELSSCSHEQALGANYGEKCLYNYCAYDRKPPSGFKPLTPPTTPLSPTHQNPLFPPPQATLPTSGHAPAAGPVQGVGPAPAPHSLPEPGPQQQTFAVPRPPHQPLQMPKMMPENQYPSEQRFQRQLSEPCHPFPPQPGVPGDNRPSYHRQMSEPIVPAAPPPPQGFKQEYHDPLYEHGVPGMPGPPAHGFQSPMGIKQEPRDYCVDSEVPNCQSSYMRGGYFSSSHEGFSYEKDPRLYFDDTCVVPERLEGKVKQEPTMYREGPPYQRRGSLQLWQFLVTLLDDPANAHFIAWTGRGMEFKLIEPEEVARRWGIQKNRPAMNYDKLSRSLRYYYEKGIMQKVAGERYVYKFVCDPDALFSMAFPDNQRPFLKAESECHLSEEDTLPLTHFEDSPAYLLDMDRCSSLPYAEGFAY
Chain of ELF4 (Q99607 whole entry): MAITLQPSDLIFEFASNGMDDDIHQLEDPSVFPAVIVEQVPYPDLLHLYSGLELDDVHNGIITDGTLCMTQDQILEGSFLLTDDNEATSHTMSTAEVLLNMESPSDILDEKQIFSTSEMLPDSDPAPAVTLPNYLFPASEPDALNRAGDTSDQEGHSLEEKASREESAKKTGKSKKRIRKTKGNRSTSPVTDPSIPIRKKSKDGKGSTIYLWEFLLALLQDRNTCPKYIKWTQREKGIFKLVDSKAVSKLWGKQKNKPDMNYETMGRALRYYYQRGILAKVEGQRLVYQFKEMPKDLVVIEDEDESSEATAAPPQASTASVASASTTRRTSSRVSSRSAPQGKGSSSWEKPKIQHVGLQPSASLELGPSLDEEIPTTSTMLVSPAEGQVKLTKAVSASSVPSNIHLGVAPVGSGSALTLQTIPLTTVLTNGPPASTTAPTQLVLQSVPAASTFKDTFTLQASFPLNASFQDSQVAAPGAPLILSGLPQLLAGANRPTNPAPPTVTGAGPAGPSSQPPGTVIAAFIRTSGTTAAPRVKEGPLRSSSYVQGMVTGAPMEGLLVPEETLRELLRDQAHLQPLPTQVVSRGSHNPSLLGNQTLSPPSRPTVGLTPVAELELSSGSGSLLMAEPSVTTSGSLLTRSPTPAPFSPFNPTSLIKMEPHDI
Chain of SPIB (Q01892 whole entry): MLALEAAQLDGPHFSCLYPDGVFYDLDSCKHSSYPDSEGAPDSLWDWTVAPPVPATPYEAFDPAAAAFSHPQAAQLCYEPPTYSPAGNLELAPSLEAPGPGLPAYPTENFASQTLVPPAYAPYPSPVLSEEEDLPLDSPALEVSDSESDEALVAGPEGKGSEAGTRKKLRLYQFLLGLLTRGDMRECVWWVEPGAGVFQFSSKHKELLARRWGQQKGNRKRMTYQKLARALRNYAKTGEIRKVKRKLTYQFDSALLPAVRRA
Chain of ETV1 (P50549 whole entry): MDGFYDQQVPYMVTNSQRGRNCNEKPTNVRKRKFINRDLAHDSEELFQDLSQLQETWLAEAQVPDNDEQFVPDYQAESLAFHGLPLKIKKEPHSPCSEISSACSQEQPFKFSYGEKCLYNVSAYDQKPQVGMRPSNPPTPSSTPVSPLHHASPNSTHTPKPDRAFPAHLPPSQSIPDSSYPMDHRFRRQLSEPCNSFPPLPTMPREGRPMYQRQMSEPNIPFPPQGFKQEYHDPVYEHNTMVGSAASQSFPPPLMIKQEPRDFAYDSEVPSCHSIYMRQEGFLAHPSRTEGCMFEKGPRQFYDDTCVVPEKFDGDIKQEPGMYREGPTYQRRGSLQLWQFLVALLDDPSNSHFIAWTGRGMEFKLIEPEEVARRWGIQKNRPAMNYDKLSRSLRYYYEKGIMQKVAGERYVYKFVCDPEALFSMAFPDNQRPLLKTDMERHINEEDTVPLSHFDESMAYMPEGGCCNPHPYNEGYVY

Consider TACCCC, for which the binding signal in the assay with FLI1 is 1.14 fold enrichment (6-mer frequency, TF over GST control); in the assay with ELK1 it was 1.11 fold enrichment (6-mer frequency, TF over GST control); with GABPA it was 1.16 fold enrichment (6-mer frequency, TF over GST control); with ERG it was 1.07 fold enrichment (6-mer frequency, TF over GST control); in the assay with ELF1, 1.14 fold enrichment (6-mer frequency, TF over GST control); in the assay with EHF it was 1.12 fold enrichment (6-mer frequency, TF over GST control). Moreover, the binding signal with SPI1 was 1.11 fold enrichment (6-mer frequency, TF over GST control); with SPIB it was 1.09 fold enrichment (6-mer frequency, TF over GST control); in the assay with ELK3, 1.11 fold enrichment (6-mer frequency, TF over GST control); in the assay with FEV, 1.07 fold enrichment (6-mer frequency, TF over GST control); with ETV5, 1.07 fold enrichment (6-mer frequency, TF over GST control); with ELF4, 1.15 fold enrichment (6-mer frequency, TF over GST control). Moreover, the binding signal was 1.06 fold enrichment (6-mer frequency, TF over GST control) with ETV1; 1.02 fold enrichment (6-mer frequency, TF over GST control) in the assay with ERF; 1.1 fold enrichment (6-mer frequency, TF over GST control) with ETV3L; 1.21 fold enrichment (6-mer frequency, TF over GST control) with ETS2; 1.12 fold enrichment (6-mer frequency, TF over GST control) in the assay with ELF5; 1.09 fold enrichment (6-mer frequency, TF over GST control) with ETV3. In addition, the binding signal with ETV6 was 1.04 fold enrichment (6-mer frequency, TF over GST control).

Values taken from publication PMC7862700, “An all-to-all approach to the identification of sequence-specific readers for epigenetic DNA modifications on cytosine”.
